In experiment [1] the test system is Plasmodium falciparum Sir2 (PF13_0152, Sir2A). The experiment in a line: Plasmodium falciparum Sir2A binding compounds – biochemical, small-molecule microarray, 635 nm fluorescence, primary screen (AID 1098).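 Note: score merges spot fluorescence intensity with its signal-to-noise ratio.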 The conditions noted are these: fluorescence 635 nm, higher = more signal.
Experiment [2] in a line: probe aDKK1 binding to arrayed compounds – biochemical, biotinylated probe, 635/667 nm fluorescence, primary screen (AID 1099).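 Note: score merges 667nm spot fluorescence with signal to noise across triplicate slides.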 Conditions: small-molecule microarray, higher = more signal.
A short description of experiment [3]: probe aCHRDL2 binding to arrayed compounds – biochemical, biotinylated probe, 635/667 nm fluorescence, primary screen (AID 1100). Conditions: small-molecule microarray, higher = more signal.
Experiment [4] can be described thus: change in splice reporter luminescence, either direction, cell-based, HEK293, spliceosome inhibition project, primary screen (AID 1101).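 Note: HEK293 cells carrying a splicing-competent luciferase reporter gene; test concentration not given here.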 Conditions: HEK293 splicing luciferase reporter, 24 h, higher = more signal, called active from +8 up or from −8 down. On the technique in general: Reporter assays use an easily measured gene product as a stand-in for the process of interest.

The target of experiment [5] is Fibroblast growth factor 10 (Homo sapiens) (UniProt O15520). Description: compounds binding fibroblast growth factor 10 – biochemical, small-molecule microarray, 635 nm fluorescence, primary screen (AID 1102). The conditions noted are these: FGF10 binding, fluorescence 635 nm, higher = more signal.
Chain of Fibroblast growth factor 10 (Homo sapiens) (O15520 whole entry, looked up): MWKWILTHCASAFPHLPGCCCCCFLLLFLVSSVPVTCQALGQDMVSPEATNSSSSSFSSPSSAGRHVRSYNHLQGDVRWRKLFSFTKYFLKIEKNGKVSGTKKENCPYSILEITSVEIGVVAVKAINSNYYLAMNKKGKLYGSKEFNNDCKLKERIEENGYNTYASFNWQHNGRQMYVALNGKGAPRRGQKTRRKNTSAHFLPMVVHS
The test system of experiment [6] is glycogen synthase kinase-3 (GSK3A per assay name; protocol says GSK3B). The experiment in a line: compounds binding glycogen synthase kinase-3 – biochemical, small-molecule microarray, 635 nm fluorescence, GSK3A, primary screen (AID 1103). Note: the record names both GSK3A and GSK3B. Conditions: fluorescence 635 nm, higher = more signal.
Experiment [7] addresses Epidermal growth factor receptor (Homo sapiens) (UniProt P00533). The experiment in a line: compounds binding epidermal growth factor receptor – biochemical, small-molecule microarray, 635 nm fluorescence, primary screen (AID 1104).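 Note: score merges 667 nm emission intensity with spot signal to noise over triplicate slides.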 Conditions: EGFR binding, higher = more signal.
The target in experiment [8] is Follistatin-related protein 3 (Homo sapiens) (UniProt O95633). The experiment in a line: compounds binding follistatin-related protein 3 – biochemical, small-molecule microarray, 635 nm fluorescence, primary screen (AID 1105).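 Note: score merges emission near 667 nm and signal to noise per printed spot across three slides.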 Conditions: FSTL3 binding, higher = more signal.
Chain of Follistatin-related protein 3 (Homo sapiens) (O95633 whole entry, looked up): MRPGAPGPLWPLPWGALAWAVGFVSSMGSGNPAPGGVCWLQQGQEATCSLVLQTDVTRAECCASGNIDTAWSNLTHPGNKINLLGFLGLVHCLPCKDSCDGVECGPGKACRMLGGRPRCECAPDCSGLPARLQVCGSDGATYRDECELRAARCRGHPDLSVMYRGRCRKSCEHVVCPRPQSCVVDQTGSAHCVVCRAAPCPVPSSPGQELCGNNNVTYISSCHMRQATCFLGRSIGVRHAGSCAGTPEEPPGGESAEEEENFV
The target of experiment [9] is Dickkopf-related protein 1 (Homo sapiens) (UniProt O94907). Description: small molecules binding DKK1 protein – biochemical, small-molecule microarray, 635 nm fluorescence scan, primary screen (AID 1106).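 Note: score merges emission near 667 nm with signal to noise over three replicate slides.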 The conditions noted are these: higher = more signal.
Chain of Dickkopf-related protein 1 (Homo sapiens) (O94907 whole entry, looked up): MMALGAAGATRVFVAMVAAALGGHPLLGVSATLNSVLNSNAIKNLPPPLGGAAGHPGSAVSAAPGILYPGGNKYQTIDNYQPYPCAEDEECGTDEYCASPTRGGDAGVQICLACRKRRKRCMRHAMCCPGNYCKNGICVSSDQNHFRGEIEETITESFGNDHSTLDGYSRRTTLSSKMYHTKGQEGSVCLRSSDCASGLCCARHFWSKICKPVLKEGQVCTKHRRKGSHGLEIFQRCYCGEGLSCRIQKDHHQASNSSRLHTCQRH
The test system of experiment [10] is Inhibin beta A chain (activin A). The experiment in a line: small molecules binding activin A – biochemical, small-molecule microarray, 635 nm fluorescence scan, primary screen (AID 1107).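 Note: mouse activin A protein probed at 4.33 µg/mL on printed slides; score merges bound-protein fluorescence near 667 nm with spot signal-to-noise.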 Conditions: INHBA, higher = more signal.
Experiment [11] has as its system Human papillomavirus type 1a protein E7 (residues 44-93). The experiment in a line: small molecules binding HPV E7 44-93 – biochemical, small-molecule microarray, residues 44-93, 635 nm fluorescence, primary screen (AID 1108).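 Note: E7 fragment applied at 1 µg/mL in TBST for 1 h at 4 C; score combines spot fluorescence with its signal to noise ratio.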 Conditions: fluorescence 635 nm, higher = more signal.
Experiment [12] in a line: hepatitis C replication reporter changes, two-sided – Huh7 cells, luciferase reporter, HCV replication inhibitor project, primary screen (AID 1109).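 Note: huh7 hepatoma cells harbouring a luciferase neomycin HCV replicon reporter; luciferase luminescence as measure of HCV replicon replication; test concentration not given here.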 Conditions: Huh7 HCV replicon luciferase reporter, 48 h; higher = more signal.
Experiment [13] addresses Left-right determination factor 2 (Homo sapiens) (UniProt O00292). The experiment in a line: small molecules binding LEFTY2 protein – biochemical, small-molecule microarray, 635 nm fluorescence scan, primary screen (AID 1110). The conditions noted are these: higher = more signal.
Experiment [14] has as its target Calmodulin-1 (Homo sapiens) (UniProt P0DP23). The experiment in a line: small molecules binding calmodulin-1 with EGTA – biochemical, small-molecule microarray, Cy5-labelled CALM1, profiling panel (AID 1111).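 Note: labelled calmodulin applied in Tris saline Tween buffer holding calcium plus EGTA and DTT.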 Conditions: Cy5-CALM1 binding fluorescence, higher = more signal.
Experiment [15] has the same target. The experiment in a line: small molecules binding Ca-loaded calmodulin-1 – biochemical, small-molecule microarray, Cy5-labelled CALM1, plus calcium, artefact control for SMM control-protein annotation, profiling panel (AID 1112).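 Note: score merges spot fluorescence with signal to noise from triplicate slides.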 The conditions noted are these: Cy5-CALM1 binding fluorescence, higher = more signal.
The nature of experiment [16]: probe aWnt5a binding to arrayed compounds – biochemical, biotinylated probe, 635/667 nm fluorescence, primary screen (AID 1113).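 Note: score merges 667 nm fluorescence intensity with signal-to-noise per printed feature.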 The conditions noted are these: small-molecule microarray, higher = more signal.
Experiment [17] is described as follows: probe aShh binding to arrayed compounds – biochemical, biotinylated probe, 635/667 nm fluorescence, primary screen (AID 1114).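 Note: probe is biotin-labelled aShh protein from a stem cell growth factor screen; measures binding of labelled protein to compounds printed on the slide; score merges feature fluorescence at 667 nm with signal-to-noise.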 The conditions noted are these: small-molecule microarray, higher = more signal.
The nature of experiment [18]: probe aNog binding to arrayed compounds – biochemical, biotinylated probe, 635/667 nm fluorescence, primary screen (AID 1115).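 Note: probe is biotinylated aNog protein used at 0.15 µg/mL for 1 h at 4 C; z-score combines 667 nm fluorescence of each spot with its signal to noise.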 The conditions noted are these: small-molecule microarray, higher = more signal.
In experiment [19] the target is Torsin-1A-interacting protein 1 (Homo sapiens) (UniProt Q5JTV8). The experiment in a line: compound microarray binding of lysate hLAP1 – cell lysate, small-molecule microarray, COS7 lysate, 635/667 nm fluorescence, primary screen (AID 1116). The conditions noted are these: 635 nm fluorescence, higher = more signal.
Chain of Torsin-1A-interacting protein 1 (Homo sapiens) (Q5JTV8 whole entry, looked up): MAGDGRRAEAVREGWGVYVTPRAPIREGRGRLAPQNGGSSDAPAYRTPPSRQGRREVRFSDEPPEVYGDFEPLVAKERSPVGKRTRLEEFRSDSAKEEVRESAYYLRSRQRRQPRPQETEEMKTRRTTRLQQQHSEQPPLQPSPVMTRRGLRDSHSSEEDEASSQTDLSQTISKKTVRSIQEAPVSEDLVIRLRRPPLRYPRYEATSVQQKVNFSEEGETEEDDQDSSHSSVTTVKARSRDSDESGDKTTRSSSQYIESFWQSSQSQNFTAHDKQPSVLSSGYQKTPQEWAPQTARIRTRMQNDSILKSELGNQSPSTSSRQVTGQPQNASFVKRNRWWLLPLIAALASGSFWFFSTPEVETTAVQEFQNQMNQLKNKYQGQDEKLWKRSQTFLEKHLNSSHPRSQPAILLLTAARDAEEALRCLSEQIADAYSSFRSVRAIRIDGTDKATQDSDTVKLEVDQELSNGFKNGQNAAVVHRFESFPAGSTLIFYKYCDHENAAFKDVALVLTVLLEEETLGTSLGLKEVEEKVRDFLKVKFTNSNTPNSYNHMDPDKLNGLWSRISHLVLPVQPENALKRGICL
Experiment [20] deals with Alpha-bungarotoxin (Bungarus multicinctus) (UniProt P60615). The experiment in a line: compounds binding labelled alpha-BTX control protein – biochemical, small-molecule microarray, Alexa647 label, 635/667 nm fluorescence, artefact control for SMM control protein annotation, profiling panel (AID 1117). Conditions: alpha-BTX-A647 binding fluorescence, higher = more signal.
Chain of Alpha-bungarotoxin (Bungarus multicinctus) (P60615 whole entry, looked up): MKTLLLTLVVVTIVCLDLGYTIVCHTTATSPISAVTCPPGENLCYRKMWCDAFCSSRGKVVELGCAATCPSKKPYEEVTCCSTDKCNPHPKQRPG

Activity calls are given as the source filed them.

Chain of Epidermal growth factor receptor (Homo sapiens) (P00533 whole entry, looked up): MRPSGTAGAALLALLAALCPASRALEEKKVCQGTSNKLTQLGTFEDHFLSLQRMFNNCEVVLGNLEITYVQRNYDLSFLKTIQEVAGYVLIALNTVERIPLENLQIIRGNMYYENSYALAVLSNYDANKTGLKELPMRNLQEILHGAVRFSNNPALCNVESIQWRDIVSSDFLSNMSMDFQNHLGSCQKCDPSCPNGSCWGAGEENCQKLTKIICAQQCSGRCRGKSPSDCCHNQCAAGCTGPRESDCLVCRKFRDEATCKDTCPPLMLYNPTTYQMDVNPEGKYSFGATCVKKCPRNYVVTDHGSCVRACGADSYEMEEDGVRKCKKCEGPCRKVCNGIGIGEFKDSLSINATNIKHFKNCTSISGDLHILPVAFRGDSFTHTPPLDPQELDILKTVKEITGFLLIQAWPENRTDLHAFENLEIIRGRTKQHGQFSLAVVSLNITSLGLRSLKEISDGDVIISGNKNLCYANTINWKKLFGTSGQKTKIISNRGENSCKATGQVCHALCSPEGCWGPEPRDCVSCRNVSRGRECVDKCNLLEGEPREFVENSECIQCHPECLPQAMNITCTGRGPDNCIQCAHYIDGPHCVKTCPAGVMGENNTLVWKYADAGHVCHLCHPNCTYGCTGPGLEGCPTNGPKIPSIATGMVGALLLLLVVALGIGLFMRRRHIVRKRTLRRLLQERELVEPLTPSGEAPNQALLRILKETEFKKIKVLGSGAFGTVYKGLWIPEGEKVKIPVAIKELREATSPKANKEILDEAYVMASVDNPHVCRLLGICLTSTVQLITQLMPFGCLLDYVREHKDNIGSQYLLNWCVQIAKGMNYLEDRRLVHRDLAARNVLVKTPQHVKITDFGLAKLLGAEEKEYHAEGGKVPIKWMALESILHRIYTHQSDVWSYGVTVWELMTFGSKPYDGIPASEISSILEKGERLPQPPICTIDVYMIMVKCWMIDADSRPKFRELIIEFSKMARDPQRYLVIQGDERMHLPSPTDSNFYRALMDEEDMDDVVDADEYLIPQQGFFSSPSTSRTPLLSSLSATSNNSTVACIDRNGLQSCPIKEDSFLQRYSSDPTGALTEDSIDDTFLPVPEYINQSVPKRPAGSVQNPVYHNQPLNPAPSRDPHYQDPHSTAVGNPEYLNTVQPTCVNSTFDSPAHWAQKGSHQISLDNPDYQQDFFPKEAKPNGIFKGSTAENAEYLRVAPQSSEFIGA
Chain of Left-right determination factor 2 (Homo sapiens) (O00292 whole entry, looked up): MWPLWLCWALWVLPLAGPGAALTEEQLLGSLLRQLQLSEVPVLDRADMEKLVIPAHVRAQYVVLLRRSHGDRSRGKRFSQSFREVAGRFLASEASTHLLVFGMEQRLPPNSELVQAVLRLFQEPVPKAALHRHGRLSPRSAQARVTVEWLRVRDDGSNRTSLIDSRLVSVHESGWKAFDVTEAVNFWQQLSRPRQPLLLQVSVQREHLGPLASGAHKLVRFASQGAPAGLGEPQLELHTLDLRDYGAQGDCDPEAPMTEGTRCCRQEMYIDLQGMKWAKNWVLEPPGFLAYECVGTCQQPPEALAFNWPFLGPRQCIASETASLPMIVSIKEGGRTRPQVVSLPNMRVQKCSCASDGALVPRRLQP

Take `C=C(CCCC)/C(=C/C[C@@H](OC(=O)c1ccncc1)c1ccc(OCCO)cc1)c1cnc2ccccc2c1`: the composite z-score in experiment [1] was determined as 0.711; in experiment [2], 0.358; in experiment [3] it was 0.686; in experiment [5], 1.24; in experiment [6] it was 0.633; in [7], 1.15. The composite z-score in experiment [8] came out at 1.53; in experiment [9] it was 1.68; in experiment [10], 1.8; in [11], 0.602; in [13] it was 0.737; in experiment [14], 0.0142. Also, the composite z-score is -0.184 in experiment [15]; -0.096 in [16]; 0.164 in [17]; 0.168 in experiment [18]; -0.0621 in experiment [19]; 3.3 in experiment [20]. The z-score is -1.18 (inactive) in experiment [4] and -1.3 in experiment [12].

On to `CN1C=C(C(=O)OCCS(C)(=O)=O)C(C(=O)OCCS(C)(=O)=O)=CC(CCCO)=CC1c1cccs1` (stereo not given), for which the composite z-score in experiment [1] is -0.122; in experiment [2] it was -0.18; in experiment [3] it was -0.707; in experiment [5], 0.395; in [6] it was 0.891; in experiment [7], 0.56. For the same compound, the composite z-score in experiment [8] was 0.663; in experiment [9] it was 0.537; in [10], -0.558; in experiment [11] it was 0.358; in experiment [13], 0.716; in [14], -0.524. Further, the composite z-score in experiment [15] was -0.676; in experiment [16] it was -0.0161; in [17], -0.0011; in experiment [18], -0.036; in experiment [19], 0.151; in experiment [20] it was -0.515. In addition, the results for the z-score in experiment [4] and in [12] were -0.601 (inactive) and -0.911, respectively.

With `COCCOC(=O)N1C(=O)[C@@]2(c3cc(C#CCCO)ccc31)[C@H](c1ccccc1OCCO)N1[C@H](c3ccccc3)[C@H](c3ccccc3)OC(=O)[C@H]1[C@@H]2C(=O)NC[C@H](O)c1ccccc1`, the composite z-score in [1] was 1.34; in experiment [2] it was 0.704; in experiment [3], 0.416; in [5], 1.16; in experiment [6] it was 1.22; in [7], 0.2. The composite z-score was 1.35 in [8]; 0.74 in experiment [9]; 0.274 in [10]; 0.722 in experiment [11]; 0.449 in experiment [13]; 1.11 in [14]. For the same compound, the composite z-score in experiment [15] was 0.678; in [16] it was -0.0512; in experiment [17], 0.275; in experiment [18], 0.482; in experiment [19] it was 1.38; in experiment [20], 1.89. Further, the figures for the z-score in experiment [4] and in [12] were -0.428 (inactive) and -1.53, respectively.

Consider `CC(C)NC(=O)[C@@H]1c2ccccc2C(=O)N(Cc2cc(F)cc(C(F)(F)F)c2)[C@H]1c1ccc(CO)cc1`, for which the composite z-score is 1.51 in experiment [1]; 0.478 in [2]; 0.94 in experiment [3]; -0.535 in [5]; -0.825 in experiment [6]; -0.979 in experiment [7]. For the same compound, the composite z-score in experiment [8] was -1.17; in [9] it was -0.833; in experiment [10], -0.476; in experiment [11], 0.719; in experiment [13], -0.556; in [14], 0.343. For the same compound, the composite z-score in experiment [15] is 0.916; in [16], -0.25; in experiment [17] it was -0.321; in [18] it was 0.27; in experiment [19] it was 0.0026; in experiment [20], -0.948. The values for the z-score in experiment [4] and in [12] were -1.05 (inactive) and 0.32, respectively.

`CC(C)C(=C=CC[C@H](O)c1ccc(OCCO)cc1)C[C@H](O)COCc1ccccc1`: the composite z-score in experiment [1] is 1.12; in [2], -0.0067; in [3], -0.226; in experiment [5] it was 0.498; in experiment [6] it was 0.653; in experiment [7], -0.445. The composite z-score in experiment [8] is 0.421; in experiment [9] it was 0.141; in experiment [10], 1.42; in [11], 0.162; in experiment [13], -0.022; in experiment [14], 0.59. Further, the composite z-score was -0.627 in experiment [15]; -0.0403 in experiment [16]; 0.0469 in experiment [17]; 0.217 in experiment [18]; 0.833 in [19]; 1.07 in experiment [20]. Moreover, the z-score was -0.642 (inactive) in experiment [4] and -1.87 in [12].
